From the supplement of paper PMC9402605 come the findings set out here.

SMILES strings stand for the structures. ± gives the standard deviation of the averaged measurements.

For this test, the system named is Caenorhabditis elegans N2. Put plainly: egg-laying rate relative to DMSO control (M9 buffer background) (fraction of control); higher = more egg-laying. The following applies: 60 µM, 1 h. As to the method:
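About 20 young-adult wild-type C. elegans (N2) per well in 96-well plates were exposed to 60 uM compound for 1 h at room temperature, either in M9 buffer (to find stimulators) or in 12.3 mM serotonin + 7.7 mM nicotine (NS, to find inhibitors). Eggs per worm per hour were counted by automated imaging and normalised to the mean of proximal DMSO control wells. Values average the primary screen and two retests of the worm-active (wactive) Egl modulators.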
`c1ccc(CSc2nnc(-c3ccccc3)o2)cc1` [wact-38] gave an egg-laying rate of 8.44 ± 0.94.

Take `Cc1ccccc1C(=O)NCCc1ccccc1` [wact-406]: the egg-laying rate is 0.741 ± 0.36.

On to `Ic1cccc(-c2nnc(-c3ccccc3)o2)c1` [wact-51], for which the egg-laying rate came out at 2.92 ± 1.6.

`c1csc(-c2cnc3ccccc3n2)c1` [wact-21]: the egg-laying rate is 4.69 ± 1.8.

The compound `O=[N+]([O-])c1ccc(N2CCN(CC3CC4C=CC3C4)CC2)cc1` (stereo not given) [wact-46] displayed an egg-laying rate of 11 ± 6.7.

Compound `Brc1cccc(-c2cn3ccccc3n2)c1` [wact-435] displayed an egg-laying rate of 0.576 ± 0.34.

The compound `O=[N+]([O-])c1ccc(N2CCN(CC3CCCCC3)CC2)cc1` [wact-45] gave an egg-laying rate of 4.22 ± 1.8.

In turn, `O=[N+]([O-])c1ccc(N2CCc3ccccc3C2)nc1` [wact-421] registered an egg-laying rate of 1.83 ± 0.59.

In turn, `CCc1ccc(-c2cn3ccsc3n2)cc1` [wact-434] gave an egg-laying rate of 1.53 ± 0.93.

In turn, `Cc1ccc(-c2cnc(-c3ccncc3)o2)cc1` [wact-23] registered an egg-laying rate of 3.94 ± 1.5.

As for `CCCCOC(=O)Nc1ccc([N+](=O)[O-])cc1` [wact-419], the egg-laying rate was 2.9 ± 0.58.

In turn, `CCC1CCC(N2CCN(c3ccc([N+](=O)[O-])cc3)CC2)CC1` (stereo not given) [wact-6] yielded an egg-laying rate of 7.85 ± 2.4.

In turn, `O=[N+]([O-])c1ccc(-n2ccc3ccccc32)cc1` [wact-213] showed an egg-laying rate of 2.13 ± 1.5.

`O=[N+]([O-])c1ccc(N2CCN(CC3CC=CCC3)CC2)cc1` (stereo not given) [wact-47] displayed an egg-laying rate of 10.6 ± 6.3.

`O=[N+]([O-])c1ccc(CSc2ccc(Cl)cc2)cc1` [wact-3] came in with an egg-laying rate of 2.13 ± 0.22.

Take `Cc1ccccc1C(=O)NCCSC1CCCCC1` [wact-494]: the egg-laying rate worked out at 1.03 ± 0.24.

Turning to `Fc1ccc(-c2cn3ccsc3n2)cc1` [wact-433], the egg-laying rate was 3.02 ± 1.1.

As to `O=C(Nc1cccc(Cl)c1)N1CCN(c2ccc([N+](=O)[O-])cc2)CC1` [wact-31], the egg-laying rate was determined as 2.02 ± 0.75.

Compound `Clc1ccc(-c2cn3ccsc3n2)cc1` [wact-1] yielded an egg-laying rate of 1.94 ± 0.54.

Compound `O=C1CC(N2CCN(c3ccc([N+](=O)[O-])cc3)CC2)C(=O)N1c1ccccc1F` (stereo not given) [wact-56] came in with an egg-laying rate of 2.24 ± 0.45.

`O=C(Nc1ccc(I)cc1)c1ccco1` [wact-27] displayed an egg-laying rate of 3.06 ± 1.5.

As to `CCOc1ccc(C(=O)c2cccs2)cc1` [wact-471], the egg-laying rate was 2.49 ± 2.2.

Consider `CCSc1nnc(-c2ccc(Cl)cc2Cl)o1` [wact-4], for which the egg-laying rate came to 4.56 ± 1.9.

On to `Cc1ccn2cc(-c3ccc(F)cc3)nc2c1` [wact-436], for which the egg-laying rate amounted to 1.94 ± 0.73.

In turn, `COc1ccc(C=Cc2ccccn2)cc1` [wact-622] came in with an egg-laying rate of 1.19 ± 0.28.
